# How the values were obtained:
# Assay in all cases: yeast three-hybrid, YBZ-1, SC-Leu-His + 0.5 mM 3-AT, 4 days
# Details in all cases: tags: N-Gal4 AD-HA kept; label: inside an RPR1-promoter hybrid RNA with tandem MS2 sites; ssRNA
# PUM1 PUF domain R7-QSR = PUM1 PUF domain R7-QSR (Homo sapiens, UniProt Q14671 828-1176, S1079Q;N1080S;E1083R)
# How it was run: (§1)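 Pumilio-1 PUF domain libraries, randomized at the three base-contacting residues of each repeat, were co-expressed with matching RNA elements from a centromeric plasmid in strain YBZ-1, which carries a LexA–MS2 coat fusion and a HIS3 reporter. Transformants grew for four days on SC-Leu (input) or on SC-Leu-His + 0.5 mM 3-AT (selection), and the repeat regions were PCR-amplified and Illumina-sequenced. The interaction score is the log change in variant frequency from input to selection. That logarithm is base 2, with a pseudocount of 1 where a variant was absent.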
# PUM1 PUF domain R3-ASE = PUM1 PUF domain R3-ASE (Homo sapiens, UniProt Q14671 828-1176, C935A;R936S;Q939E)
# How it was run: as §1
# PUM1 PUF domain R3-WCS = PUM1 PUF domain R3-WCS (Homo sapiens, UniProt Q14671 828-1176, C935W;R936C;Q939S)
# How it was run: as §1
# PUM1 PUF domain R8-LRK = PUM1 PUF domain R8-LRK (Homo sapiens, UniProt Q14671 828-1176, N1122L;Y1123R;Q1126K)
# How it was run: as §1
# PUM1 PUF domain R3-VWC = PUM1 PUF domain R3-VWC (Homo sapiens, UniProt Q14671 828-1176, C935V;R936W;Q939C)
# How it was run: as §1
# PUM1 PUF domain R4-TPE = PUM1 PUF domain R4-TPE (Homo sapiens, UniProt Q14671 828-1176, N971T;H972P;Q975E)
# How it was run: as §1
# PUM1 PUF domain R4-SNV = PUM1 PUF domain R4-SNV (Homo sapiens, UniProt Q14671 828-1176, N971S;H972N;Q975V)
# How it was run: as §1
# PUM1 PUF domain R4-EYQ = PUM1 PUF domain R4-EYQ (Homo sapiens, UniProt Q14671 828-1176, N971E;H972Y)
# How it was run: as §1
# PUM1 PUF domain R4-NRC = PUM1 PUF domain R4-NRC (Homo sapiens, UniProt Q14671 828-1176, H972R;Q975C)
# How it was run: as §1
# PUM1 PUF domain R4-DFI = PUM1 PUF domain R4-DFI (Homo sapiens, UniProt Q14671 828-1176, N971D;H972F;Q975I)
# How it was run: as §1
sequence,measurement,setting,value
GGCUAGAACUAGUGGAUCCCCCGGCGCCCGGCGGCUCGAGCCCGGGUAAGUUUAAAUAGUCUGCAUGCCGCCGGGCGCCAUGCCUGCAGGUCGACUCUAGAAAACAUG,binding signal,PUM1 PUF domain R7-QSR,3.84 log2 enrichment (interaction score)
GGCUAGAACUAGUGGAUCCCCCGGCGCCCGGCGGCUCGAGCCCGGGUAAGUGUAAGUAGUCUGCAUGCCGCCGGGCGCCAUGCCUGCAGGUCGACUCUAGAAAACAUG,binding signal,PUM1 PUF domain R3-ASE,4.6 log2 enrichment (interaction score)
same,binding signal,PUM1 PUF domain R3-WCS,2.96 log2 enrichment (interaction score)
GGCUAGAACUAGUGGAUCCCCCGGCGCCCGGCGGCUCGAGCCCGGGUAAGCGUAAAUAGUCUGCAUGCCGCCGGGCGCCAUGCCUGCAGGUCGACUCUAGAAAACAUG,binding signal,PUM1 PUF domain R8-LRK,2.19 log2 enrichment (interaction score)
GGCUAGAACUAGUGGAUCCCCCGGCGCCCGGCGGCUCGAGCCCGGGUAAGUGUAAUUAGUCUGCAUGCCGCCGGGCGCCAUGCCUGCAGGUCGACUCUAGAAAACAUG,binding signal,PUM1 PUF domain R3-VWC,3.83 log2 enrichment (interaction score)
same,binding signal,PUM1 PUF domain R3-WCS,1.01 log2 enrichment (interaction score)
GGCUAGAACUAGUGGAUCCCCCGGCGCCCGGCGGCUCGAGCCCGGGUAAGUGUAUAUAGUCUGCAUGCCGCCGGGCGCCAUGCCUGCAGGUCGACUCUAGAAAACAUG,binding signal,PUM1 PUF domain R4-TPE,3.03 log2 enrichment (interaction score)
same,binding signal,PUM1 PUF domain R4-SNV,3.72 log2 enrichment (interaction score)
GGCUAGAACUAGUGGAUCCCCCGGCGCCCGGCGGCUCGAGCCCGGGUAAGUGUAAAUAGUCUGCAUGCCGCCGGGCGCCAUGCCUGCAGGUCGACUCUAGAAAACAUG,binding signal,PUM1 PUF domain R8-LRK,1.28 log2 enrichment (interaction score)
same,binding signal,PUM1 PUF domain R4-EYQ,1.61 log2 enrichment (interaction score)
same,binding signal,PUM1 PUF domain R4-SNV,1.05 log2 enrichment (interaction score)
same,binding signal,PUM1 PUF domain R4-NRC,3.78 log2 enrichment (interaction score)
GGCUAGAACUAGUGGAUCCCCCGGCGCCCGGCGGCUCGAGCCCGGGUAAGUGUACAUAGUCUGCAUGCCGCCGGGCGCCAUGCCUGCAGGUCGACUCUAGAAAACAUG,binding signal,PUM1 PUF domain R4-DFI,3.24 log2 enrichment (interaction score)
same,binding signal,PUM1 PUF domain R4-EYQ,3.27 log2 enrichment (interaction score)
same,binding signal,PUM1 PUF domain R4-SNV,3.34 log2 enrichment (interaction score)

# — article PMC8384837, “Expanding the binding specificity for RNA recognition by a PUF domain”
